Experimental data: PubChem BioAssay (NCI)
Compounds without any hit were thinned out: in the full panel of roughly 79,000, 15% have a hit. Cut-off read from the data, not from the text of the source: active = growth inhibition above about 70%; inactive = the rest.

Assays:
[1] = NCI Yeast Anticancer Drug Screen. Data for the rad50 strain (AID 155);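 note: 0% = growth of vehicle-only cultures of the same strain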; conditions: S. cerevisiae rad50 strain growth inhibition; at 50.0 µM; stronger effect = higher value
How it was run: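 Growth of the mutant yeast was measured after compound exposure and referenced to vehicle-treated cultures.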

[2] = NCI Yeast Anticancer Drug Screen. Data for the mec2-1 strain (AID 157); conditions: S. cerevisiae mec2-1 strain, at 50.0 µM, stronger effect = higher value
How it was run: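 Vehicle-treated cultures served as reference for growth inhibition of compound-exposed mec2-1 yeast.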

[3] = NCI Yeast Anticancer Drug Screen. Data for the sgs1 mgt1 strain (AID 161);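 note: 0% = growth of cultures given vehicle only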; conditions: S. cerevisiae sgs1 mgt1 strain, at 50.0 µM, stronger effect = higher value
How it was run: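 Genetically altered yeast, compound exposure, growth inhibition relative to vehicle.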

[4] = NCI Yeast Anticancer Drug Screen. Data for the cln2 rad14 strain (AID 165);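 note: 0% = growth equal to vehicle treated cultures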; conditions: S. cerevisiae cln2 rad14 strain, at 50.0 µM, stronger effect = higher value
How it was run: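 Each compound was tested on cln2 rad14 yeast. Inhibition of growth was calculated against vehicle-exposed controls.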

[5] = NCI Yeast Anticancer Drug Screen. Data for the bub3 strain (AID 167); conditions: S. cerevisiae bub3 mutant strain, at 50.0 µM, stronger effect = higher value
How it was run: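 Whole-cell yeast assay. The mutant strain was incubated with compounds, and growth inhibition was determined by comparison with vehicle-treated cells.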

[6] = NCI Yeast Anticancer Drug Screen. Data for the mlh1 rad18 strain (AID 175); conditions: S. cerevisiae mlh1 rad18 strain growth inhibition; at 50.0 µM; stronger effect = higher value
How it was run: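 Vehicle-treated cultures served as the reference for growth inhibition in a yeast strain carrying DNA damage repair alterations exposed to each compound.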

Measured: growth inhibition

O=C(OC(CN1CCCCC1)CN1CCCc2ccccc21)C(O)C(O)C(O)(CO)C(=O)OC(CN1CCCCC1)CN1CCCc2ccccc21 (stereo not drawn)
inactive: [1] 15.4% | [2] 7.05% | [3] 43.8% | [4] 1.8% | [5] 7.95% | [6] 41.1%

CC(C)OC/N=C(/N)NC#N
inactive: [1] -17.1% | [2] 13.1% | [3] -29.4% | [4] 12.6% | [5] -10.1% | [6] -6.5%

NC1(C(=O)O)CCCCC1
inactive: [1] -11.3% | [2] -7.5% | [3] -30.7% | [4] -34.7% | [5] -12.9% | [6] -18.4%
